Consider 37 compounds from PubChem BioAssay AID651604 (The Scripps Research Institute Molecular Screening Center, 2012).

Out of some 1,500 compounds screened, about 1,400 (93%) were called active. Rule as the data show it: active = inhibition above about 9.5%; inactive = the rest. So high a share suggests a set chosen from earlier hits. Not all results are given here.

The assay is described as follows: binders of control antibody PGV04, counter-screen for PG9 antibody binder project, biochemical, TR-FRET, distinct HIV envelope site (AID 651604). To be noted: TR-FRET PGV04 antibody-gp120 binding, at 6.7 µM, active compounds read high. For orientation: A counterscreen serves to expose hits that act by an unwanted route or on another target.
One may read the inhibition as how much of the control response was suppressed. Take `COC(=O)c1ccc(NC(=S)Nc2cccc(C)n2)cc1`: the inhibition is 16.1% (active).
To `COCCNC(=O)c1cc2c(Br)ccc(Br)c2nc1N` belongs 20.9% (active); to `S=c1[nH]c2ccccc2c2ccccc12`, 11.6% (active); to `COc1ccc(Cl)cc1NC(=O)Cn1nc(-c2ccc(C)cc2)n(C)c1=S`, 26.6% (active).
To `O=C1COc2ccc(C(=O)COC(=O)c3ccccc3Cl)cc2N1` belongs 32.6% (active); to `C=CCn1c(=NC(=O)c2ccc(S(=O)(=O)N3CCCC3)cc2)sc2cc(NC(C)=O)ccc21`, 43% (active); to `CCOc1cccc(NC(=O)Cn2nc(-c3ccc4c(c3)OCCO4)ccc2=O)c1`, 25.3% (active).
To `COc1cccc(-n2c(SCC(=O)c3c[nH]c4ccccc34)nc3ccccc3c2=O)c1` belongs 32.9% (active); to `N#C/C=C1\Sc2ccccc2C(=O)N1CC(=O)N1CCN(S(=O)(=O)c2ccccc2)CC1`, 36.9% (active).
For `COc1ccc(-n2nnnc2-c2nc3ccccc3s2)cc1`, the inhibition is 59.6% (active).
To `COCCCNc1nc2c(-c3cccc(C)c3)nnn2c2ccc(Cl)cc12` belongs 30.7% (active).
For `COc1ccc(-c2csc(NC(=O)c3ccc(N4C(=O)CCC4=O)cc3)n2)cc1OC` the value was 20.8% (active); for `CCCOc1ccc(C2C(C(=O)c3ccc(C)o3)=C(O)C(=O)N2CCCn2ccnc2)cc1` (configuration not stated), 65.3% (active).
To `Cc1nc(-c2ccccc2)sc1-c1nc(-c2ccccc2)ncc1S(=O)(=O)c1ccccc1` belongs 11.5% (active).
In the case of `Cc1ccc(-n2c(SCC(=O)NCCC3=CCCCC3)nc3n[nH]c(C)c3c2=N)cc1Cl`, the inhibition was 27.8% (active).
For `N#Cc1ccccc1Sc1ccccc1C(=O)OCC(=O)NC1CCCCC1` the value was 45.7% (active); for `CCOc1ccc2cc(C#N)c(SCC(=O)OC)nc2c1`, 65.8% (active).
With `Cc1cc(C)cc(NC(=O)C2CCCN(S(=O)(=O)c3ccc4[nH]c(=O)ccc4c3)C2)c1` (configuration not stated), the inhibition is 34.2% (active).
To `O=C(N=C1SC2CS(=O)(=O)CC2N1Cc1ccccc1)c1ccccc1` (configuration not stated) belongs 46.9% (active).
For `CC(C)OCCCNC(=O)c1cc(Sc2ccc(F)cc2)nc2ccccc12` the value was 28.9% (active); for `CC1(C)Cc2ccccc2-c2[nH]c(=S)[nH]c(=O)c21`, 7.23% (inactive).
To `COc1cccc(NS(=O)(=O)c2ccc3[nH]cc(C(=O)NCCCOC(C)C)c(=O)c3c2)c1` belongs 19.8% (active); to `CCOc1cc2ccccc2cc1C(=O)Nc1ccccn1`, 16.9% (active).
Regarding `O=C(NCc1ccc(Cl)cc1)c1cc2c(nc3sccn32)s1`, the inhibition is 30.7% (active).
For `O=C(Nc1nnc(-c2ccccc2F)s1)c1ccccc1F` the value was 36.9% (active).
For `Cc1ccc(-c2cc(C(=O)NCc3cn(C)nc3C)c3cc(Br)ccc3n2)cc1` the value was 25.8% (active); for `CCCCNC(=O)CSc1nc2n[nH]c(C)c2c(=N)n1-c1cccc(Cl)c1C`, 63.2% (active).
To `O=C(COC(=O)c1ccc2c(c1)OCCO2)NCc1ccccc1Cl` belongs 33.7% (active); to `Cn1c(=S)sc2ccc3ccccc3c21`, 15.2% (active).
Take `N#Cc1ccccc1NC(=O)c1cccc(COc2ccc(Cl)cc2Cl)c1`: the inhibition was 24.8% (active).
Consider `CCc1ccc(NC(=O)CSc2nnc(-c3cnccn3)n2Cc2ccco2)cc1`, for which the inhibition is 29.1% (active).
To `N#Cc1c(-c2cccs2)nc(SCC(=O)c2ccc(Br)cc2)[nH]c1=O` belongs 38.1% (active).
To `O=C(Oc1ccccc1)Oc1ccc2c(c1)oc(=O)c1ccccc12` belongs 46.4% (active); to `C=CCOc1cccc(C2C(C(=O)c3ccc(C)o3)=C(O)C(=O)N2CCCn2ccnc2)c1` (configuration not stated), 22.6% (active); to `N#Cc1c(N)nc2c3c(sc(=N)c2c1N)NC(=O)CC3c1ccccc1Cl` (configuration not stated), 37% (active).
Turning to `O=C(O)CCC(=O)Nc1nc2ccc([N+](=O)[O-])cc2s1`, the inhibition was 5.74% (inactive).
For `COc1cccc(-c2ccc(C#N)c(SCC(=O)NCCc3ccc(Cl)cc3)n2)c1` the value was 13% (active).
